Data on 17 compounds can be found in PubChem BioAssay AID485284 (NMMLSC, 2010).

Measured potencies and affinities stand elsewhere.

The test is described as follows: loss of vesicle association with mouse CD8+ T cells – mouse 2C CD8+ T cells, flow cytometry, dose response (AID 485284).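 Also: drosophila derived vesicles carrying Ld MHC with QL9 peptide plus B7-1 and ICAM-1; vesicle binding seen as anti-B7-1 PE fluorescence on CD8 gated cells.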 The note with it: 2C mouse CD8+ T cell-exosome binding; at 45 µM (top of the series). On the technique in general: Flow cytometry measures light scatter and fluorescence of single cells or particles in a stream.
On to `CN1CCN(S(=O)(=O)c2ccc(C(=O)Nc3ccccc3)cc2)CC1`, for which the binding remaining, % of control was 124%.

Turning to `CCOC(=O)c1c(NC(=O)CN2C(=O)NC3(CCC(C)CC3)C2=O)sc(C)c1-c1ccc(C)cc1` (configuration not stated), the binding remaining, % of control worked out at 108%. For `Cc1ncc([N+](=O)[O-])n1Cc1cccc(F)c1` the value was 40.3%; for `Cc1ccc2c(Cl)cc(Cl)c(OCC(=O)OCC(=O)Nc3ccc(C#N)cc3)c2n1`, 141%; for `Cn1c(=O)c2cc(S(=O)(=O)NCCC(=O)NC3CCCCCC3)ccc2n(C)c1=O`, 83.7%. Consider `COc1ccccc1NC(=O)Cn1cnc2sc(C)c(S(=O)(=O)N3CCCCC3)c2c1=O`, for which the binding remaining, % of control stood at 115%. For `O=C(N/N=C/c1cccc(OC(=O)c2ccccc2Cl)c1)c1cccnc1` the value was 168%. For `O=C(Cc1cccs1)Nc1cc(S(=O)(=O)N2CCCCC2)ccc1Cl` the value was 121%; for `O=C(Nn1cnc2ccccc2c1=O)C1CCCCC1`, 106%; for `O=C(COC(=O)c1ccc(S(=O)(=O)N2CCOCC2)cc1)Nc1ccccc1OC(F)F`, 20.5%. Take `O=C(c1ccco1)N1CCN(C(c2ccccc2Cl)c2nnnn2Cc2ccco2)CC1` (configuration not stated): the binding remaining, % of control came out at 17.4%. For `CN1CCN(C(=O)c2cc3ccccc3cc2O)CC1` the value was 178%; for `COc1cc(OC)c2cc(C(=O)N[C@H](C(=O)N3CCC[C@H]3C(=O)O)C(C)C)n(C)c2c1`, 99.6%. Consider `CCOC(=O)CSc1nc(COc2ccccc2)nc2ccccc12`, for which the binding remaining, % of control is 99.6%. For `Cc1cccc(OCC(=O)Nc2ccccc2C(=O)N2CCOCC2)c1` the value was 161%; for `COC(=O)CN1C(=S)N(C)C(=O)C1CC(=O)Nc1ccccc1` (configuration not stated), 123%. As to `COc1ccc([C@H]2CC(=O)C=C(c3ccc4c5c(cccc35)CC4)C2)cc1`, the binding remaining, % of control was 119%.
